The source made the active and inactive calls. The calls were made as follows: active = hit-call score of the fitted dose curve at least 0.9, where 1 is the maximum; inactive = score below 0.9.
Assay: CEETOX_H295R_OHPROG: CeeTox H295R High-throughput Steroidogenesis Assay for OH-Progesterone (OHPROG) (AID 2283435);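 as to AC50: 17alpha-hydroxyprogesterone secreted into medium measured by HPLC-MS/MS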
Conditions: actives raise or lower the signal
Method in brief: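 Medium steroid levels read by LC-MS/MS after 48 h chemical treatment (0.1% DMSO) of human adrenal H295R cells that had been forskolin-primed (10 uM, 48 h). Gain or loss fitted against DMSO; MTT cytotoxicity checked per well.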

SMILES	outcome	AC50
COP(=S)(OC)SCN1C(=O)c2ccccc2C1=O	inactive	
c1ccc2c(c1)-c1cccc3cccc-2c13		30.7 µM (active)
CCC(C)c1ccc(O)cc1 (centres undefined)		22.5 µM (active)
O=[N+]([O-])c1ccc(Oc2ccc(Cl)cc2Cl)cc1	inactive	
Cc1cc(N=Nc2ccccc2C)ccc1N		1.79 µM (active)
O=P(OCCCl)(OCCCl)OCCCl	inactive	
CCOC(=O)[C@]1(c2ccccc2)Oc2ccccc2[C@@H]1N		3.16 µM (active)
Oc1ccc2ccc3cccc4ccc1c2c34	inactive	
Cc1cccc(N)c1N		18.5 µM (active)
c1ccc(NNc2ccccc2)cc1		48.6 µM (active)

Assay: CEETOX_H295R_CORTIC: CeeTox H295R High-throughput Steroidogenesis Assay for Corticosterone (CORTIC) (AID 2283437);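 as to AC50: human H295R adrenal cells prestimulated with forskolin before chemical exposure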
Conditions: actives raise or lower the signal
Method in brief: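 Medium corticosterone was quantified by tandem mass spectrometry following 48 hours of chemical exposure (0.1% DMSO) in human H295R cells previously stimulated 48 hours with 10 uM forskolin. Viability checked by MTT; chemicals diluted and retested when viability fell below 70%.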

SMILES	outcome	AC50
COP(=S)(OC)SCN1C(=O)c2ccccc2C1=O	inactive	
CCC(C)c1ccc(O)cc1 (centres undefined)	inactive	
O=[N+]([O-])c1ccc(Oc2ccc(Cl)cc2Cl)cc1	inactive	
Cc1cc(N=Nc2ccccc2C)ccc1N		2.24 µM (active)
O=P(OCCCl)(OCCCl)OCCCl	inactive	
CCOC(=O)[C@]1(c2ccccc2)Oc2ccccc2[C@@H]1N		0.33 µM (active)
Oc1ccc2ccc3cccc4ccc1c2c34		25.5 µM (active)
Cc1cccc(N)c1N	inactive	

Assay: CEETOX_H295R_CORTISOL: CeeTox H295R High-throughput Steroidogenesis Assay for Cortisol (AID 2283438);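 also: cortisol secreted into medium quantified by LC-MS/MS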
Conditions: actives raise or lower the signal
Method in brief: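 Cortisol measured by HPLC-MS/MS after MTBE extraction of medium from H295R cells exposed 48 h to chemical (0.1% DMSO), following 48 h prestimulation with 10 uM forskolin. Viability assessed by MTT in the same wells.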

SMILES	outcome	AC50
COP(=S)(OC)SCN1C(=O)c2ccccc2C1=O	inactive	
CCC(C)c1ccc(O)cc1 (centres undefined)	inactive	
Cc1cc(N=Nc2ccccc2C)ccc1N	inactive	
O=P(OCCCl)(OCCCl)OCCCl	inactive	
CCOC(=O)[C@]1(c2ccccc2)Oc2ccccc2[C@@H]1N		2.9 µM (active)
Oc1ccc2ccc3cccc4ccc1c2c34		35.7 µM (active)
Cc1cccc(N)c1N	inactive	
c1ccc(NNc2ccccc2)cc1	inactive	

Assay: CEETOX_H295R_DOC: CeeTox H295R High-throughput Steroidogenesis Assay for DOC (AID 2283439)
Conditions: actives raise or lower the signal
Method in brief: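 11-Deoxycorticosterone quantified in medium by MTBE extraction and HPLC-MS/MS after 48 h chemical exposure (0.1% DMSO) of forskolin-primed (10 uM, 48 h) H295R cells. Same-well MTT viability; data fitted bidirectionally against DMSO.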

SMILES	outcome	AC50
COP(=S)(OC)SCN1C(=O)c2ccccc2C1=O	inactive	
CCC(C)c1ccc(O)cc1 (centres undefined)	inactive	
O=[N+]([O-])c1ccc(Oc2ccc(Cl)cc2Cl)cc1	inactive	
Cc1cc(N=Nc2ccccc2C)ccc1N	inactive	
O=P(OCCCl)(OCCCl)OCCCl	inactive	
CCOC(=O)[C@]1(c2ccccc2)Oc2ccccc2[C@@H]1N		2.52 µM (active)
Oc1ccc2ccc3cccc4ccc1c2c34		12.9 µM (active)
Cc1cccc(N)c1N	inactive	

From PubChem BioAssay (EPA / NIEHS)
